In the supplement of paper PMC11732987, “Enantioselective OTUD7B fragment discovery through chemoproteomics screening and high-throughput optimisation” (Communications Chemistry, 2025):

Assays:
Assay in all cases: log2 ratio of Biotin-Ahx-Ub-VS probe labelling (fragment/DMSO); higher = less target engagement (more negative = stronger competition), active = hit call of the paper (q ≤ 0.05, log2 ratio ≤ -1)
Conditions in all cases: compound concentration: 200 uM; treatment time: 3 h
USP9X = USP9X (UniProt Q93008)
Chain of USP9X (Q93008 whole entry, the tested form may be a part): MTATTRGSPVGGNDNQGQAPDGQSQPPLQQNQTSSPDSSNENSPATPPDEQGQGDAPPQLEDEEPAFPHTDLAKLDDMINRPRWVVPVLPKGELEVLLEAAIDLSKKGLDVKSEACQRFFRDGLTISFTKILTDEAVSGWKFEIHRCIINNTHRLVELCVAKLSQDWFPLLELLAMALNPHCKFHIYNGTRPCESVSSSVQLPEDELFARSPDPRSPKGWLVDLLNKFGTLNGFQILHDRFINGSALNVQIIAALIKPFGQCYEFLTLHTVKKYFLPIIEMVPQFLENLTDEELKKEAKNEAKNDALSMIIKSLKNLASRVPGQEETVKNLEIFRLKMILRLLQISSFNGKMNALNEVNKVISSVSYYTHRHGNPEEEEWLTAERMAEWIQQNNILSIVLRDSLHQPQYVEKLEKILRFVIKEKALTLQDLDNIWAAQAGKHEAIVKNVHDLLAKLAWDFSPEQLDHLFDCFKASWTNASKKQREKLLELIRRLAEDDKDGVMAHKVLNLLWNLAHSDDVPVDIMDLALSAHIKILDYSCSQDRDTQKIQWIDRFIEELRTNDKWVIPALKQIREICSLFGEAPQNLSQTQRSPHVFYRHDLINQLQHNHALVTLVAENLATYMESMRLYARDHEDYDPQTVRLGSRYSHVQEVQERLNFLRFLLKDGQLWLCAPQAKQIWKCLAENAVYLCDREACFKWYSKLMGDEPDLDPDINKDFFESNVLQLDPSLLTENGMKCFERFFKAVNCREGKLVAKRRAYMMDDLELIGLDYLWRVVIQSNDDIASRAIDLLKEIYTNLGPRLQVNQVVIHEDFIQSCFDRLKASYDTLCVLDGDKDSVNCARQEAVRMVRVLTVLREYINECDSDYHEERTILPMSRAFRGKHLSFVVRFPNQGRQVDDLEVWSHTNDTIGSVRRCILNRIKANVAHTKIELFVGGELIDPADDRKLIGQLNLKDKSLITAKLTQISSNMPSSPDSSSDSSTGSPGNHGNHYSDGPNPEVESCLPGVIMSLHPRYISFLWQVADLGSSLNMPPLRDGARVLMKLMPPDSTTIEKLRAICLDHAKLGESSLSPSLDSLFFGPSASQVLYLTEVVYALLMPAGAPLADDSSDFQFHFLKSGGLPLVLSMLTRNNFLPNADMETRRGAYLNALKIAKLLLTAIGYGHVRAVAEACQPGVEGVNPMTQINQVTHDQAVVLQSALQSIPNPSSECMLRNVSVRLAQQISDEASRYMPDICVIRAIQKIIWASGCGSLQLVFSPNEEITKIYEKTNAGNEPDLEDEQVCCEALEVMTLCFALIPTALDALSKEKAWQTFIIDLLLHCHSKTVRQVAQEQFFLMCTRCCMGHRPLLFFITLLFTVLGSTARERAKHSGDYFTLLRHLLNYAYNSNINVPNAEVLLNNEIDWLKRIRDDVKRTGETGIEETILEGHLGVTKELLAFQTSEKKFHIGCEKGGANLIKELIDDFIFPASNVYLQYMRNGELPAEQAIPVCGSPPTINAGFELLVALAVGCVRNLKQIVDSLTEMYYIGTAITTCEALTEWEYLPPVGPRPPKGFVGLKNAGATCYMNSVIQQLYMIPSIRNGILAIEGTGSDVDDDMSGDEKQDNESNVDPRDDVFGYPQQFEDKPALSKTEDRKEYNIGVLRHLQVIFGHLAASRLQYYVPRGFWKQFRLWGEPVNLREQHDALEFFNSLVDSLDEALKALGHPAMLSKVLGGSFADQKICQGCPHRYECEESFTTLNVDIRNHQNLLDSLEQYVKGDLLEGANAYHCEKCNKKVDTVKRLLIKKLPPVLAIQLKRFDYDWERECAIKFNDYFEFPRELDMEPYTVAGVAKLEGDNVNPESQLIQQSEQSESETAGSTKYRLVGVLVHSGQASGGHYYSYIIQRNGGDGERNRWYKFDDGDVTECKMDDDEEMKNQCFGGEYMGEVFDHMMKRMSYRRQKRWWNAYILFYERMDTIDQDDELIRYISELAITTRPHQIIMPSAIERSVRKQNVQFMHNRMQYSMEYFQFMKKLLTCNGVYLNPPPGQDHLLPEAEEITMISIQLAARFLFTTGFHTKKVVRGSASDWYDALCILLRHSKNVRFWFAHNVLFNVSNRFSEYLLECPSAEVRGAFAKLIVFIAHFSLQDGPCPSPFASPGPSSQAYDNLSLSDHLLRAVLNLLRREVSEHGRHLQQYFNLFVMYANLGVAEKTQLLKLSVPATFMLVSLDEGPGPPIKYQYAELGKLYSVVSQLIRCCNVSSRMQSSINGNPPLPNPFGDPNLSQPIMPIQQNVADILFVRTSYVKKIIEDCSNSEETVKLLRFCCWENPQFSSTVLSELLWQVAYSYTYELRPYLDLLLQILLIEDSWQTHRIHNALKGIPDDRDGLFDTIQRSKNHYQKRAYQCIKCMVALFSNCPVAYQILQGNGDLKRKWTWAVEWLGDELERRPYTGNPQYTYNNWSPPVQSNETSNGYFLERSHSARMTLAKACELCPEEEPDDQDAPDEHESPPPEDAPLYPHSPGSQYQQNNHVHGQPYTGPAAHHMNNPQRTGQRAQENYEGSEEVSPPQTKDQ
Procedure, shortened: (§1)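 Fragment (200 µM) or vehicle was incubated for 3 h with triplicate HEK293T lysate samples of 495 µg, which were then treated with Biotin-Ahx-Ub-VS at 0.5 µM final for 1 h. Labelled DUBs were enriched on NeutrAvidin, digested with LysC and trypsin, and analysed by diaPASEF LC-MS/MS. Values are average log2 fragment/vehicle ratios from an unpaired t-test on global-median-normalised Spectronaut label-free quantities, using proteins with ≥2 unique peptides.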

UniProt O00487 = biological target: UniProt O00487
Chain of UniProt O00487 (O00487 whole entry): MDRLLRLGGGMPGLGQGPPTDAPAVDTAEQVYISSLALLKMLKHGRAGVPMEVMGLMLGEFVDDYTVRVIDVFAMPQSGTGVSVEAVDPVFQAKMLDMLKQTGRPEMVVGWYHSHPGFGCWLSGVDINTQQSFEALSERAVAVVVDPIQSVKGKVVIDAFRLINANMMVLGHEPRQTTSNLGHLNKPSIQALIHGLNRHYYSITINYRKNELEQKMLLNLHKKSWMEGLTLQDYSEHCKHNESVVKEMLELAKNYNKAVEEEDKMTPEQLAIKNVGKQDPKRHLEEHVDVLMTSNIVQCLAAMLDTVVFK
Procedure, shortened: as §1

UniProt O00507 = biological target: UniProt O00507
Procedure, shortened: as §1

UniProt P51784 = biological target: UniProt P51784
Chain of UniProt P51784 (P51784 whole entry): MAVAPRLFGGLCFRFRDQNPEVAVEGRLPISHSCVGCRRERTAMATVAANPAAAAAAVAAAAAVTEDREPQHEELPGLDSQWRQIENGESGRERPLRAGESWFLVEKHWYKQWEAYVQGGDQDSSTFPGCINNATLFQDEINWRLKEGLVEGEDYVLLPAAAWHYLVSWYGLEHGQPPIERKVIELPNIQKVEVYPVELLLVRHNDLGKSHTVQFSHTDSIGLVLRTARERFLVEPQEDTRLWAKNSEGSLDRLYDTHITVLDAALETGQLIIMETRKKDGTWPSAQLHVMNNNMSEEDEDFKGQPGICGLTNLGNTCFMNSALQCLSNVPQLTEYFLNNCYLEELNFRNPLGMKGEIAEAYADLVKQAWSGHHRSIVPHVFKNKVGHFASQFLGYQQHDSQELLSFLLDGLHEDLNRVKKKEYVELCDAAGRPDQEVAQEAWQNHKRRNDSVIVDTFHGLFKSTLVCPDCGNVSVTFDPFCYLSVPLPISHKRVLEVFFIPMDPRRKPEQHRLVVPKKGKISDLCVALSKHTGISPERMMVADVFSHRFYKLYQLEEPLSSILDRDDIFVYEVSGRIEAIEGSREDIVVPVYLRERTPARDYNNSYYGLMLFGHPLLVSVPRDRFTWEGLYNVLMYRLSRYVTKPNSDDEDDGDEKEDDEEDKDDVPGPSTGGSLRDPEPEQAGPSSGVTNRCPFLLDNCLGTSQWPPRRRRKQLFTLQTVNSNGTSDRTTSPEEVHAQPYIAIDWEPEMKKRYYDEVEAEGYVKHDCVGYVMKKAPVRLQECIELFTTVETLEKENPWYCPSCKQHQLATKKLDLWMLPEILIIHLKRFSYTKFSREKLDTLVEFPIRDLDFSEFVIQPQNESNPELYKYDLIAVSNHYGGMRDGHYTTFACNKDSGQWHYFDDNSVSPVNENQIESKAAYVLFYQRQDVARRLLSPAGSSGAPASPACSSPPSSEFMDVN
Procedure, shortened: as §1

UniProt Q5T2D3 = biological target: T1, UniProt Q5T2D3
T1 sequence (whole entry): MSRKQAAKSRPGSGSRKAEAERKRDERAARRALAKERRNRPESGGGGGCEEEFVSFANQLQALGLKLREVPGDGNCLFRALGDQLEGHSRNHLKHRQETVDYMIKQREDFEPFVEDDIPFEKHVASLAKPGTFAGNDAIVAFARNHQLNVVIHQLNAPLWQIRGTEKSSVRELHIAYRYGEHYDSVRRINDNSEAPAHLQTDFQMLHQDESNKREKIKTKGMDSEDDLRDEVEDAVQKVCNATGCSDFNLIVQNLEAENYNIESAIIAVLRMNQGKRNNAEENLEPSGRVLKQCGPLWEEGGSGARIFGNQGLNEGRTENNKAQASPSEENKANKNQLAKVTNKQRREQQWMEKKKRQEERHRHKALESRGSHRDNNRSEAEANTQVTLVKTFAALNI
Procedure, shortened: as §1

UniProt Q8TE49 = biological target: T2, UniProt Q8TE49
T2 sequence (whole entry): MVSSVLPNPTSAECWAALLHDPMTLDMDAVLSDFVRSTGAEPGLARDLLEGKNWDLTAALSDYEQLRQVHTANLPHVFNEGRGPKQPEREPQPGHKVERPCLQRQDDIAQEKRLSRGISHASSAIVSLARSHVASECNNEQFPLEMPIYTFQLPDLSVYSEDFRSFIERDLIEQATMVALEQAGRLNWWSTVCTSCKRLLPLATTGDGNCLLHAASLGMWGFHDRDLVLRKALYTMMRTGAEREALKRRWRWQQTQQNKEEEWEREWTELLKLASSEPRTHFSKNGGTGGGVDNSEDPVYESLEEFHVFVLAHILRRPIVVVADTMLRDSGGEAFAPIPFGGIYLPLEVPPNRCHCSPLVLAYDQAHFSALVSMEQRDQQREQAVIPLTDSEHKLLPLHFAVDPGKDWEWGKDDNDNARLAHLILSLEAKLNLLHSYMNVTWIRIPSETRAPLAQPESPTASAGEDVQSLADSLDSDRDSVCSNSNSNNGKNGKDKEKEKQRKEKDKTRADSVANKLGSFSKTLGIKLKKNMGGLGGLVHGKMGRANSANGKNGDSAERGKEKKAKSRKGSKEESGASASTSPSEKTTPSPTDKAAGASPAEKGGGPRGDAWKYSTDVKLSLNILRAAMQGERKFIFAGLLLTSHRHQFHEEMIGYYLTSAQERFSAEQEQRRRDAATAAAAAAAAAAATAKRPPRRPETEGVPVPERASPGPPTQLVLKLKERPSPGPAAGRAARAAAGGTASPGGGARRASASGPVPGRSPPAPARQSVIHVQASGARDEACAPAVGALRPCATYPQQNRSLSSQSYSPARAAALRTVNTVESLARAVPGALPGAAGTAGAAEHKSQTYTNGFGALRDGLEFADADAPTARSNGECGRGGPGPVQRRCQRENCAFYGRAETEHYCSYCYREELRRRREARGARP
Procedure, shortened: as §1

UniProt Q9P2H5 = biological target: T3, UniProt Q9P2H5
T3 sequence (whole entry): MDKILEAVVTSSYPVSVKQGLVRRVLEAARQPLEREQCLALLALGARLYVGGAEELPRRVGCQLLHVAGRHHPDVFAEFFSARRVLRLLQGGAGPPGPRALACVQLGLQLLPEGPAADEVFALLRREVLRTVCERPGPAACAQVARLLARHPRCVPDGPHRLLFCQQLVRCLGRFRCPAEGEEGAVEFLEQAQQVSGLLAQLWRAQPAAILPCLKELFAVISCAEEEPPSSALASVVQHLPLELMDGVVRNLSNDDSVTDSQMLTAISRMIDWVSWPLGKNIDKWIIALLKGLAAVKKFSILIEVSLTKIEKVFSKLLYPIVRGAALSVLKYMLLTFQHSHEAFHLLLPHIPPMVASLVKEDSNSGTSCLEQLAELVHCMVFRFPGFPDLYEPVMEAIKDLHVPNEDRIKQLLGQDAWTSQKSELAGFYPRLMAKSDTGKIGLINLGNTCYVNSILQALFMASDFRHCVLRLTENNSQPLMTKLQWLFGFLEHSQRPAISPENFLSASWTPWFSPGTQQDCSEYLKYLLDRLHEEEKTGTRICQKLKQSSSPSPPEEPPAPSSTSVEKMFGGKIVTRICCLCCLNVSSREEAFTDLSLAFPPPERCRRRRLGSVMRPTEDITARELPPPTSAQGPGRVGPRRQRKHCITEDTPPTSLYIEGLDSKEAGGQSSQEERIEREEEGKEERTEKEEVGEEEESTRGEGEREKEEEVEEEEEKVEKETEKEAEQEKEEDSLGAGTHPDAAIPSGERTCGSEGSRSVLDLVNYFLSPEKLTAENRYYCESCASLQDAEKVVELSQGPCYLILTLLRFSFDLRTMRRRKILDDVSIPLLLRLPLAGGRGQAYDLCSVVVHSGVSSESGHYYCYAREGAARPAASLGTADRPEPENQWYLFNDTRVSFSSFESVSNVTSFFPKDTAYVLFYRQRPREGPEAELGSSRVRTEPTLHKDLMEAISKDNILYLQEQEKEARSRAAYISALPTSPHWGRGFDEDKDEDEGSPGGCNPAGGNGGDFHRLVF
Procedure, shortened: as §1

UniProt Q9UGI0 = biological target: T4, UniProt Q9UGI0
T4 sequence (whole entry): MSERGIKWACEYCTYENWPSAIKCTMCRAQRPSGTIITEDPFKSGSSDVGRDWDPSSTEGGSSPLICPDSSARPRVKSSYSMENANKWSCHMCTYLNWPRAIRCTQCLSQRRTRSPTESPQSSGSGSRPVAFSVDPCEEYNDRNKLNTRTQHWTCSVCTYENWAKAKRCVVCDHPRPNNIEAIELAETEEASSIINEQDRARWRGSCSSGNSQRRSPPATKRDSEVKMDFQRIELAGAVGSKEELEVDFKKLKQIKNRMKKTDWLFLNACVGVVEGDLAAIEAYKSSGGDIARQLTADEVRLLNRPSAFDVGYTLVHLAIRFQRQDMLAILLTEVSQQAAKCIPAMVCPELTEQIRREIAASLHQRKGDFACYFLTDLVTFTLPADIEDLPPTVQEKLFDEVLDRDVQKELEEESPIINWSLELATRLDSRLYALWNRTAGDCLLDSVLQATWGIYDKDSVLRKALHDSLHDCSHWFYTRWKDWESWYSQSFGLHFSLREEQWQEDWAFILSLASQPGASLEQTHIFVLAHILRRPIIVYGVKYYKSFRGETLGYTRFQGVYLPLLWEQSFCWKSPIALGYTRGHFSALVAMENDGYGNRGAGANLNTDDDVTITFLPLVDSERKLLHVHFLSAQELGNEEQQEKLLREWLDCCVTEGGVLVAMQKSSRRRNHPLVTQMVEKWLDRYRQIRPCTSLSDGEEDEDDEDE
Procedure, shortened: as §1

YOD1 = biological target: T5, YOD1 (UniProt Q5VVQ6)
T5 sequence (whole entry): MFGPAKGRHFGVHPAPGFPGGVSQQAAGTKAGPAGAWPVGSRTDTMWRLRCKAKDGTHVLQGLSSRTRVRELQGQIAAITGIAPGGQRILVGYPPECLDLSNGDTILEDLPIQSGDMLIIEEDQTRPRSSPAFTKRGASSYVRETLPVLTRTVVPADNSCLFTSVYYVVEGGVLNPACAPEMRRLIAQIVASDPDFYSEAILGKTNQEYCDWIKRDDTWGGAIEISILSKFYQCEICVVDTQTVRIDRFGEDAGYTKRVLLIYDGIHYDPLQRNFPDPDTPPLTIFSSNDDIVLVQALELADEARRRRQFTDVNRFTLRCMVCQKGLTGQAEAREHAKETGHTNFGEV
Procedure, shortened: as §1

Measured: log2 ratio of Biotin-Ahx-Ub-VS probe labelling

Cc1cccc(NC(=O)CCl)c1C
inactive: USP9X -0.185 | UniProt O00487 -0.182 | UniProt O00507 -0.281 | UniProt P51784 -0.431 | UniProt Q5T2D3 -0.156 | UniProt Q8TE49 -0.703 | UniProt Q9P2H5 -0.325 | UniProt Q9UGI0 -0.414 | YOD1 -0.291
